From ChEMBL document CHEMBL1961873, “Compounds: GSK PKIS; Assays: Nanosyn kinase panel” (2012)

Tests used:
[1] = target: T1, Ephrin type-B receptor 2 (Homo sapiens) (UniProt P29323); conditions: at 1 µM
T1 sequence (whole entry): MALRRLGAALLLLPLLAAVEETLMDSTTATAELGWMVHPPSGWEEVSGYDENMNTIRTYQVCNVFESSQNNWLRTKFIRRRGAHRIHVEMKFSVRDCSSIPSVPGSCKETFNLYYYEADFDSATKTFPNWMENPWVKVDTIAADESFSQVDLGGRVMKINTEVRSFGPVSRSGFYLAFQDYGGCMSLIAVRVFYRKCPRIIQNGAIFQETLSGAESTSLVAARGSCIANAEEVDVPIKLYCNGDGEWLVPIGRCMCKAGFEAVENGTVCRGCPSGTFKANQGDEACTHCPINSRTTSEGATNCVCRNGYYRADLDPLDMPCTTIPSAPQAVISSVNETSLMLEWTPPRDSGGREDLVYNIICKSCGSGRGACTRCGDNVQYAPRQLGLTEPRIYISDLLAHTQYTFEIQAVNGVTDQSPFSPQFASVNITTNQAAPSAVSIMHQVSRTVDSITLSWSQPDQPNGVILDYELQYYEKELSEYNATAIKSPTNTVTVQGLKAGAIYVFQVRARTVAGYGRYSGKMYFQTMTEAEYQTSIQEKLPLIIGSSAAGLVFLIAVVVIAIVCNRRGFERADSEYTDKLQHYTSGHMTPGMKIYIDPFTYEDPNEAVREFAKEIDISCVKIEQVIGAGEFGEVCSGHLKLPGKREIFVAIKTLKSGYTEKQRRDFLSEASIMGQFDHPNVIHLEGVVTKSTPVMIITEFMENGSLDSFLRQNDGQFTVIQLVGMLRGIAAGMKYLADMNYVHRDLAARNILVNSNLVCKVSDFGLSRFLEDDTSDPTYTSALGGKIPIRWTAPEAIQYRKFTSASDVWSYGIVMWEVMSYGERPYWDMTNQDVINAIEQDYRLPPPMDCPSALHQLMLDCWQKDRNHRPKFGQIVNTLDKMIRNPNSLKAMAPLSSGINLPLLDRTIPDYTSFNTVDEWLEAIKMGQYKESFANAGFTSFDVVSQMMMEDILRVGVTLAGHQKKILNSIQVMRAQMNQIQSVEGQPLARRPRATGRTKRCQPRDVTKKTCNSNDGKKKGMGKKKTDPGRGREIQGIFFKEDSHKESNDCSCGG

[2] = target: T2, Ephrin type-B receptor 3 (Homo sapiens) (UniProt P54753); conditions: at 0.1 µM
T2 sequence (whole entry): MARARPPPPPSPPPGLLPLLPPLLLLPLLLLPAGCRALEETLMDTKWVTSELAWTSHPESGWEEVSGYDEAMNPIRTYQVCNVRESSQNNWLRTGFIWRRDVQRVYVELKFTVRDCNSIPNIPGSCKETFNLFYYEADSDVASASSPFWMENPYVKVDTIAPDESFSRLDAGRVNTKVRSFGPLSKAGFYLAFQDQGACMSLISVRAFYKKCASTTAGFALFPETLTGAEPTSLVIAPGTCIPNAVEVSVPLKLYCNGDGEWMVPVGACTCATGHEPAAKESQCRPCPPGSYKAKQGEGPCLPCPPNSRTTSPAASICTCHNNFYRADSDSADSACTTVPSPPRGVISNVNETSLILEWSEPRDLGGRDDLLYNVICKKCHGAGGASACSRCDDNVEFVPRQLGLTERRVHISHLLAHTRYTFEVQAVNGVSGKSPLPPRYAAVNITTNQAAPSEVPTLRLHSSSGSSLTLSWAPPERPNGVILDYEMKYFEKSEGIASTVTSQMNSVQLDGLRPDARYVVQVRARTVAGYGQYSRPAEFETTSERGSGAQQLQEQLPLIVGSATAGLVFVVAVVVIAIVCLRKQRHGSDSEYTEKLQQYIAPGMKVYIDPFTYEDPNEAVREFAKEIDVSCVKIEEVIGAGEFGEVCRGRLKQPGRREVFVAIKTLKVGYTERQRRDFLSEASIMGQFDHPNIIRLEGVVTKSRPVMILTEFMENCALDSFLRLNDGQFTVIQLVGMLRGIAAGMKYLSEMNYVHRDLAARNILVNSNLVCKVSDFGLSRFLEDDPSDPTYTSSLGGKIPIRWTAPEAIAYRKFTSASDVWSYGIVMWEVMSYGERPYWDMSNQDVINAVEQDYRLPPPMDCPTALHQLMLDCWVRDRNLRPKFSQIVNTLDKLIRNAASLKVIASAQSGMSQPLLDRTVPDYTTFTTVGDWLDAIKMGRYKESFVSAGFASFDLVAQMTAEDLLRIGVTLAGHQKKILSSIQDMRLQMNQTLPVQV

[3] = target: T2, Ephrin type-B receptor 3 (Homo sapiens); conditions: at 1 µM
[4] = target: T3, Ephrin type-B receptor 4 (Homo sapiens) (UniProt P54760); conditions: at 0.1 µM
T3 sequence (whole entry): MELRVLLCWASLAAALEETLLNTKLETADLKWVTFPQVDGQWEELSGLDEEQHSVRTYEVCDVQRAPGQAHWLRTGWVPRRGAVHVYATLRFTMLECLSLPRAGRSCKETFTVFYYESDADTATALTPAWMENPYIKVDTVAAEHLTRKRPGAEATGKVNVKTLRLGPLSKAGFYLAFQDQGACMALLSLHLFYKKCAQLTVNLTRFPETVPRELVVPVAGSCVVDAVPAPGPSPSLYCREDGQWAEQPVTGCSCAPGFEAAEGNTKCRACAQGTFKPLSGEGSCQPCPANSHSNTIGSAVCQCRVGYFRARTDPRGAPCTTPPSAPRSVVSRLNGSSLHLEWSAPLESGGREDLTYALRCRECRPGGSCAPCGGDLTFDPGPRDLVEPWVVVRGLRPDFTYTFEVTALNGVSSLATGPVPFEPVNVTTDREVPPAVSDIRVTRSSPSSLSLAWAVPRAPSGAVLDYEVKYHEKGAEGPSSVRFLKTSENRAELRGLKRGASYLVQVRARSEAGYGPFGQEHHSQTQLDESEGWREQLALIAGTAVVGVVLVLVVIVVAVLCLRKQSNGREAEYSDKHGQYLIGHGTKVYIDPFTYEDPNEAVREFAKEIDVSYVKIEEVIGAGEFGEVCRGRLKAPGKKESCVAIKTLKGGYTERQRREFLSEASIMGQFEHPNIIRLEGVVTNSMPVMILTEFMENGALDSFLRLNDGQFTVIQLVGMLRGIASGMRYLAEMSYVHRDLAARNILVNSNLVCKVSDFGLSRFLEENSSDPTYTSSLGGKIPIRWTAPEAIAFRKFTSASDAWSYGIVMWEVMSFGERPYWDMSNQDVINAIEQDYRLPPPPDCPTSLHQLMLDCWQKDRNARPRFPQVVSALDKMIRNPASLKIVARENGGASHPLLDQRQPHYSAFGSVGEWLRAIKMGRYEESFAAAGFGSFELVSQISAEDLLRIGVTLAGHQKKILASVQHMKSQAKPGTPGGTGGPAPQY

[5] = target: T3, Ephrin type-B receptor 4 (Homo sapiens); conditions: at 1 µM
[6] = target: Receptor tyrosine-protein kinase erbB-2 (Homo sapiens) (UniProt P04626); conditions: at 0.1 µM
[7] = target: Receptor tyrosine-protein kinase erbB-2 (Homo sapiens) (UniProt P04626); conditions: at 1 µM
[8] = target: Receptor tyrosine-protein kinase erbB-4 (Homo sapiens) (UniProt Q15303); conditions: at 0.1 µM
[9] = target: Receptor tyrosine-protein kinase erbB-4 (Homo sapiens) (UniProt Q15303); conditions: at 1 µM
[10] = target: Tyrosine-protein kinase Fer (Homo sapiens) (UniProt P16591); conditions: at 0.1 µM
[11] = target: Tyrosine-protein kinase Fer (Homo sapiens) (UniProt P16591); conditions: at 1 µM
[12] = target: Tyrosine-protein kinase Fes/Fps (Homo sapiens) (UniProt P07332); conditions: at 0.1 µM
[13] = target: Tyrosine-protein kinase Fes/Fps (Homo sapiens) (UniProt P07332); conditions: at 1 µM
[14] = target: Fibroblast growth factor receptor 1 (Homo sapiens) (UniProt P11362); conditions: at 0.1 µM
[15] = target: Fibroblast growth factor receptor 1 (Homo sapiens) (UniProt P11362); conditions: at 1 µM
[16] = target: Fibroblast growth factor receptor 2 (Homo sapiens) (UniProt P21802); conditions: at 0.1 µM
[17] = target: Fibroblast growth factor receptor 2 (Homo sapiens) (UniProt P21802); conditions: at 1 µM
[18] = target: Fibroblast growth factor receptor 3 (Homo sapiens) (UniProt P22607); conditions: at 0.1 µM
[19] = target: Fibroblast growth factor receptor 3 (Homo sapiens) (UniProt P22607); conditions: at 1 µM
[20] = target: Fibroblast growth factor receptor 4 (Homo sapiens) (UniProt P22455); conditions: at 0.1 µM;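 note: values are mean percent inhibition of FGFR4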
Chain of Fibroblast growth factor receptor 4 (Homo sapiens) (P22455 22-802 limits assumed): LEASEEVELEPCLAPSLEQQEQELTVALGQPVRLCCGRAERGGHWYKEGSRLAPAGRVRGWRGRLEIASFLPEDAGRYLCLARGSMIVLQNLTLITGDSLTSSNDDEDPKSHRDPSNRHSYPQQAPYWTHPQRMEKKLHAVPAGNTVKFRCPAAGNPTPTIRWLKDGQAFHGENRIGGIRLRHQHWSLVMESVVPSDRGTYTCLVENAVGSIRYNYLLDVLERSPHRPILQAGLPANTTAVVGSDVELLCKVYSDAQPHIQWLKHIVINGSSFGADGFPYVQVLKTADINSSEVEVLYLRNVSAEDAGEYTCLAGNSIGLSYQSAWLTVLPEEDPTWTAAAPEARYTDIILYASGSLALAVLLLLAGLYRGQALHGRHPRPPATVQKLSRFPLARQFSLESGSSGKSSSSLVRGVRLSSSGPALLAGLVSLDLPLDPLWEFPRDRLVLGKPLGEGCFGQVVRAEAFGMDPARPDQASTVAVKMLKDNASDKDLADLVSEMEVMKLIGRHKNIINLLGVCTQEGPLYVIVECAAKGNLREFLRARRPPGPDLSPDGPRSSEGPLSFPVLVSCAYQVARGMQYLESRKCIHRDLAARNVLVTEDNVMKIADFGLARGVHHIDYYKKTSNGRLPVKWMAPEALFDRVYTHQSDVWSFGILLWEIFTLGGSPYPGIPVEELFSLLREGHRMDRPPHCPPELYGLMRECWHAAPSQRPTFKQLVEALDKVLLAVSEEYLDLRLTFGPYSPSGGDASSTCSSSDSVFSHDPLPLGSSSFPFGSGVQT

Chain of Fibroblast growth factor receptor 1 (Homo sapiens) (P11362 22-822 limits assumed): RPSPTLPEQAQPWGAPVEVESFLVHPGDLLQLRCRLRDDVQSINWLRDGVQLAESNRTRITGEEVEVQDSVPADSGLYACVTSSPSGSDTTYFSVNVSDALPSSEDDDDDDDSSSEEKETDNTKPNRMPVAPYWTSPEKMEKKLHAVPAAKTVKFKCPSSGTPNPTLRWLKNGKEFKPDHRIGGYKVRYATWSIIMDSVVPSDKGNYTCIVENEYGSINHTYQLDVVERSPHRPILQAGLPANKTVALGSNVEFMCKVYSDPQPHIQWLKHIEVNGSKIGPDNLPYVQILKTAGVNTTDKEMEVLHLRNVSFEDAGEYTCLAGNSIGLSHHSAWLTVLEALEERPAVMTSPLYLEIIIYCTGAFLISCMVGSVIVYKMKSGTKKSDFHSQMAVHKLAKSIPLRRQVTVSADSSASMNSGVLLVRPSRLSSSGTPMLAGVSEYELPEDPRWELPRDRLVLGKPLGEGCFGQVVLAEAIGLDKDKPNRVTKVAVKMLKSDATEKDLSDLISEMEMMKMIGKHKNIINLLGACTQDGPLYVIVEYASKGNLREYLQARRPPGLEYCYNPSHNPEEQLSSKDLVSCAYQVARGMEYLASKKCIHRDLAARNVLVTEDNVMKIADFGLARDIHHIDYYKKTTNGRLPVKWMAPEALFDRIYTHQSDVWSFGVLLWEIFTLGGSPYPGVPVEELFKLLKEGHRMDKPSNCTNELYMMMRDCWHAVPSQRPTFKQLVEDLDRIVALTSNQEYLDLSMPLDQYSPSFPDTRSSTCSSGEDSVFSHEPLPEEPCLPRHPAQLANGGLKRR
Chain of Receptor tyrosine-protein kinase erbB-2 (Homo sapiens) (P04626 whole entry): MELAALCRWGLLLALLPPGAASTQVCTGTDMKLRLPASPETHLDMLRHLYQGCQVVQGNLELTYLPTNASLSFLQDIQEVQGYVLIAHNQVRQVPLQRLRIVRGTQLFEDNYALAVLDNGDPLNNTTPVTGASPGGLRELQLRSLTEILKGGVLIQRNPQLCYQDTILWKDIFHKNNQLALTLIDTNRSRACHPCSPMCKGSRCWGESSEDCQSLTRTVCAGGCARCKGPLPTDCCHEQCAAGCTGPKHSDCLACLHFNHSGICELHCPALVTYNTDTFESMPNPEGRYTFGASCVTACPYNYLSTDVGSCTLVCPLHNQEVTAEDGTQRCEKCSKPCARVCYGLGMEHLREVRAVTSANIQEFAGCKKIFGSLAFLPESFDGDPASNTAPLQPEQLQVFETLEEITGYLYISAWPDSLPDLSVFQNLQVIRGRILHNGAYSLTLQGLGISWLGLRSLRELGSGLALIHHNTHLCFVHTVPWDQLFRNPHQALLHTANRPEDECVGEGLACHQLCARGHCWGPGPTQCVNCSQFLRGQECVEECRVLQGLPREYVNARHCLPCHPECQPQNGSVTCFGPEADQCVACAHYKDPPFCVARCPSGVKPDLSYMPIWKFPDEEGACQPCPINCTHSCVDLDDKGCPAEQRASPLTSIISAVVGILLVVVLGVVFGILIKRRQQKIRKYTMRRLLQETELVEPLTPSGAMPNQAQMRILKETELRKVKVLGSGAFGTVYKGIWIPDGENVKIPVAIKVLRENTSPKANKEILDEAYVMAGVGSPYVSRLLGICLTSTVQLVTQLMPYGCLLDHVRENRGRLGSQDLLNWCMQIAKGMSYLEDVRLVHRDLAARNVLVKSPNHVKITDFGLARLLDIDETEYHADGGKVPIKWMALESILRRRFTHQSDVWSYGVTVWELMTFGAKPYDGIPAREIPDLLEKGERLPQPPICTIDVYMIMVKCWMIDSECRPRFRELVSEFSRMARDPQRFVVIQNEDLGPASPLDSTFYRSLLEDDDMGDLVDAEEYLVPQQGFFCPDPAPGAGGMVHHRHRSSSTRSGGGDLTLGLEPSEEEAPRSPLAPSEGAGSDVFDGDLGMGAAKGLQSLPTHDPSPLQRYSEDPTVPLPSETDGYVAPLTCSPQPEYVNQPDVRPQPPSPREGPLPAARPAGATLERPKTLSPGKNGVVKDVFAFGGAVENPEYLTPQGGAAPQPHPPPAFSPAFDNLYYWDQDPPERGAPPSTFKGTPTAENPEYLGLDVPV
Chain of Tyrosine-protein kinase Fer (Homo sapiens) (P16591 whole entry, looked up): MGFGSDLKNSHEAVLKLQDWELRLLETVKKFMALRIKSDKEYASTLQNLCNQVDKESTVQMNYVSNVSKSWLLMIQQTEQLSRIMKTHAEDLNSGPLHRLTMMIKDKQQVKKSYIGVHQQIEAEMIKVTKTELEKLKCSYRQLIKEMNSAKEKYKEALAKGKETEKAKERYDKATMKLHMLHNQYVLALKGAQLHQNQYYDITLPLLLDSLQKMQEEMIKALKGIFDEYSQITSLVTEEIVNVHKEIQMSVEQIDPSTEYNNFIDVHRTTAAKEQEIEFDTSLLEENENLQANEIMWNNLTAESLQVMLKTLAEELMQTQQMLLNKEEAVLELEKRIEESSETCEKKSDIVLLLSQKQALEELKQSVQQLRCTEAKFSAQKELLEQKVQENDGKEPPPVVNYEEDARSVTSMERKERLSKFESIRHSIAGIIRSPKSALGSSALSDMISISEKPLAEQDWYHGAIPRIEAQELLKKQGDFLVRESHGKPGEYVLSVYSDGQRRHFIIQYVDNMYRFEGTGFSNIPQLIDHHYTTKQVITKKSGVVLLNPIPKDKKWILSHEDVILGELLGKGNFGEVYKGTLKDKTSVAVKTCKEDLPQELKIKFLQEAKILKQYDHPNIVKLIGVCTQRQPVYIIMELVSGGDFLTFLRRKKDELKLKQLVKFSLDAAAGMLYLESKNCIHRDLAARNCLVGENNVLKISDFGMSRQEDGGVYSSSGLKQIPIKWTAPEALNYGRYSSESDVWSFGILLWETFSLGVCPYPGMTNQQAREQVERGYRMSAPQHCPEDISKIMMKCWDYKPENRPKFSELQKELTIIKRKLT
Chain of Receptor tyrosine-protein kinase erbB-4 (Homo sapiens) (Q15303 whole entry): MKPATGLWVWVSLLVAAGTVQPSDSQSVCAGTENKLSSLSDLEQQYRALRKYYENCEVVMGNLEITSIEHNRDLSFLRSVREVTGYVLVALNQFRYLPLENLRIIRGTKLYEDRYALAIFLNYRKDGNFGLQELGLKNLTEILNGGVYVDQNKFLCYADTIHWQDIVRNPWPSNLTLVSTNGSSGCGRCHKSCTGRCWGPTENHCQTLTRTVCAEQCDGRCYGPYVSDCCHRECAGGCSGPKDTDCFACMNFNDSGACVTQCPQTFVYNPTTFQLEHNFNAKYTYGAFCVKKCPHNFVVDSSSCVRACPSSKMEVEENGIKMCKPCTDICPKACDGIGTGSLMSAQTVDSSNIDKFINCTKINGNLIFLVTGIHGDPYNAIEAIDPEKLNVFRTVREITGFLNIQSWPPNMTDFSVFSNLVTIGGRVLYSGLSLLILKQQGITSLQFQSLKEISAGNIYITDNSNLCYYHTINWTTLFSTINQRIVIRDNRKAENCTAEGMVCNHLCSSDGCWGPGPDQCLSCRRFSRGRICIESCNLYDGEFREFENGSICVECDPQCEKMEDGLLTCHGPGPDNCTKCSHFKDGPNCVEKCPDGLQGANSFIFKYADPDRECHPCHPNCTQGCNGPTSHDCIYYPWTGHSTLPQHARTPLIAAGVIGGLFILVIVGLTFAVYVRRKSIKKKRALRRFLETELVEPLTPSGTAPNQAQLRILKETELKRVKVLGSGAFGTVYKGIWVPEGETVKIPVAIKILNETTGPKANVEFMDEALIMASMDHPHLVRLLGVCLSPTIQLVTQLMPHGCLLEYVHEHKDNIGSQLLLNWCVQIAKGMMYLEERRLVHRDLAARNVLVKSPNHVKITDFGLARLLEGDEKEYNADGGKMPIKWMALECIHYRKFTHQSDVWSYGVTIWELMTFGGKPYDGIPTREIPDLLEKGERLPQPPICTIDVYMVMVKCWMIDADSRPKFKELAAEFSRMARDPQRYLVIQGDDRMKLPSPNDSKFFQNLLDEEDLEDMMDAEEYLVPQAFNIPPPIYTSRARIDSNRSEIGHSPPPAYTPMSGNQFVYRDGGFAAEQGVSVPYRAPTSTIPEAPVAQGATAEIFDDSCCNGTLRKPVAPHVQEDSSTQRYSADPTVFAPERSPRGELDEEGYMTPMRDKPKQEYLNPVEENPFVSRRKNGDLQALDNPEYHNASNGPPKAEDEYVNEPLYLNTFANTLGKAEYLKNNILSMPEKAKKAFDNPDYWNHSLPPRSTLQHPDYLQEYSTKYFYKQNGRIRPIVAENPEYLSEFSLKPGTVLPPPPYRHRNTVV

| SMILES | inhibition [1] [%] | inhibition [2] [%] | inhibition [3] [%] | inhibition [4] [%] | inhibition [5] [%] | inhibition [6] [%] | inhibition [7] [%] | inhibition [8] [%] | inhibition [9] [%] | inhibition [10] [%] | inhibition [11] [%] | inhibition [12] [%] | inhibition [13] [%] | inhibition [14] [%] | inhibition [15] [%] | inhibition [16] [%] | inhibition [17] [%] | inhibition [18] [%] | inhibition [19] [%] | inhibition [20] [%] |
| --- | --- | --- | --- | --- | --- | --- | --- | --- | --- | --- | --- | --- | --- | --- | --- | --- | --- | --- | --- | --- |
| COc1cc2c(cc1Nc1nc(N3CCc4ccccc43)c3cc[nH]c3n1)N(C(=O)CN(C)C)CC2 | 9.31 | 2.82 | 0.49 | 1 | 0.73 | 1.22 | -0.36 | 6.72 | 6.14 | 66.2 | 85.2 | 39.9 | 62.3 | 2.98 | -1.36 | 0.56 | 6.55 | 3.52 | 0.84 | -1.03 |
| COc1ccc2cc(-c3c(-c4ccncc4)nc(-c4ccc([S+](C)[O-])cc4)n3C)ccc2c1 (stereo not given) | 6.51 | 5.38 | 4.12 | 2.71 | 6.99 | 2.07 | -0.38 | 12.1 | 23.1 | 1.4 | 3.19 | 2.73 | 3 | 0.66 | 17 | 3.38 | 5.85 | 4.62 | 5.2 | 0.03 |
| COc1ccc(-c2nn3ncccc3c2-c2ccnc(Nc3ccc(Cl)c(C(F)(F)F)c3)n2)cc1 | 10 | 3.56 | 4.88 | 3.3 | -0.34 | 3.66 | 7.66 | 16 | 51.5 | 1.3 | 3.06 | 0.66 | 1.82 | 1.96 | -2.37 | 1.72 | 2.97 | 2.57 | 4.12 | 0.28 |
| Cn1cc(C=C2C(=O)Nc3cccnc32)c2ccccc21 | 12 | 4.59 | -0.71 | 0.9 | 5.16 | 0.95 | 3.11 | 9.66 | 9.14 | 0.48 | 20.8 | 1.69 | 2.19 | 6.57 | 17.3 | 9.78 | 42.2 | 11.2 | 47.8 | 2.46 |
| CCCN1CCC=C(c2ccc(Nc3nc(Nc4ccccc4C(N)=O)c4cc[nH]c4n3)c(C)c2)C1 | 8.88 | 1.76 | 2.4 | 2.74 | 3.5 | 2.98 | 3.15 | 7.5 | 27.7 | 12.8 | 68.7 | 16.5 | 57.3 | 1.72 | 7.09 | 6.37 | 7.35 | 6.92 | 6.81 | 3.01 |
| COc1cc(C=NNc2ncnc3c2cnn3-c2ccccc2)ccc1O | 18.2 | 3.59 | -2.55 | 2.58 | 9.64 | 1.75 | -2.49 | 3.71 | 6.51 | -3.39 | 4.88 | 2.59 | 4.03 | 1.01 | 3.72 | 3 | 9.48 | 2.91 | 7.58 | 4.25 |
| O=C1NC(=O)C(c2ccccc2Cl)=C1Nc1cccc(O)c1 | 7.6 | 4.32 | 1.16 | 1.29 | 3.19 | 0.64 | -0.2 | 8.95 | 8.95 | 4.57 | 2.82 | 1.81 | 2.5 | 4.34 | 7.05 | 3.39 | -3.75 | 2.9 | 2.97 | 1.92 |
| COc1cccc(-n2ncc3c(N/N=C/c4cccc(F)c4)ncnc32)c1 | 4.03 | 0.95 | -0.77 | -0.91 | 0.63 | 1.57 | -0.99 | 1.08 | 2.68 | 2.76 | 3.05 | 1.31 | 0.83 | -2.97 | -3.18 | -3.24 | -0.48 | 0.54 | -0.4 | -3.35 |
| O=C1Nc2ccc(C(=O)c3ccco3)cc2C1=Cc1cc(Cl)c(O)c(Cl)c1 | 15 | 4.56 | 5.53 | 3.11 | 2.52 | 0.77 | 4.54 | 12.2 | 15.8 | 2.31 | 11.5 | 1.95 | 2.89 | 3.35 | 8.23 | 6.09 | 25.8 | 9.26 | 19.1 | 2.69 |
| NC(=O)c1ccc(-c2nc(-c3ccccn3)c(-c3ccc4c(c3)OCO4)[nH]2)cc1 | 6.48 | 4.63 | 1.89 | 3.74 | 1.95 | 2.99 | 0.42 | 7.53 | 11.4 | 1.79 | 6.64 | 1.52 | 2.16 | -0.93 | 2.26 | 0.95 | 1.31 | 2.79 | 1.9 | 4.19 |
| Cc1ccc(C(=O)NC2CCCCC2)cc1-c1ccc(C(=O)NCC2CC2)cc1 | 7.74 | 5.37 | 1.76 | 1.61 | 0.58 | -0.05 | -2.24 | 13.3 | 17.9 | 5.55 | 4.17 | 3.08 | 2.29 | 3.66 | 5.66 | 2.75 | 6.2 | 4.11 | 4.7 | -0.52 |
| NS(=O)(=O)c1cccc(-c2ccc3c(NC(=O)C4CC4)n[nH]c3c2)c1 | -0.57 | -3.25 | -3.05 | -1.93 | -1.01 | -3.46 | -5.29 | -3.96 | -3.93 | 1.7 | 3.76 | -3.2 | -4 | 0.33 | -2.92 | -1.77 | -1.15 | -0.12 | 0.44 | 0.21 |
